The numbers were not newly measured in PubChem BioAssay AID977608, which cites them from elsewhere.

Broadly, the IC50 is the concentration needed to halve the response being measured.

Screen size: about 4,300 compounds; about 4,300 (100%) were called active. No cut-off is given here; in the data, nearly all actives have IC50 up to about 1400 µM. So high a share suggests a set chosen from earlier hits. The list shows a part of the results. Where a SMILES comes first, the peptide text is derived from it. [ ]: non-standard residue; d: D form. The star is where a group is joined. Thr(P(OH)3+) = C[C@@H](O[P+](O)(O)O)[C@H](N)C(=O)O; Pentanoyl(5-cHex) = O=C(CCCCC1CCCCC1)*; Ahx = NCCCCCC(=O)O

The data set in a line: literature IC50 values for PDB complexes, PDB-derived complexes (AID 977608). As to conditions: PDB protein-ligand complexes.

`O=C(C[P+](O)(O)O)OC1[C@@H](O[P+](O)(O)O)[C@H](O[P+](O)(O)O)C(OCc2ccccc2)[C@H](O[P+](O)(O)O)[C@H]1O[P+](O)(O)O` (stereo not given in full): the IC50 (protein: Inositol hexakisphosphate and diphosphoinositol-pentakisphosphate kinase 2 PPIP5K2, PDB entry 4nzn) was 420 nM (active).

As for `O=C(C[P+](O)(O)O)OC1[C@@H](O[P+](O)(O)O)[C@H](O[P+](O)(O)O)C(O[P+](O)(O)O)[C@H](O[P+](O)(O)O)[C@H]1O[P+](O)(O)O` (stereo not given in full), the IC50 (protein: Inositol hexakisphosphate and diphosphoinositol-pentakisphosphate kinase 2 PPIP5K2, PDB entry 4nzm) is 140 nM (active).

Consider `CCCNCC([P+](O)(O)O)[P+](O)(O)O`, for which the IC50 (protein: Farnesyl pyrophosphate synthase, PDB entry 4dxj) is 38 nM (active).

`CCCCCCCNCC([P+](O)(O)O)[P+](O)(O)O`: for the setting “protein: Farnesyl pyrophosphate synthase, PDB entry 4dwg”, the IC50 is 58 nM (active).

Consider `CCCCCCNCC([P+](O)(O)O)[P+](O)(O)O`, for which, under “protein: Farnesyl pyrophosphate synthase, PDB entry 4e1e”, the IC50 was 490 nM (active).

In the case of `CCCCCNCC([P+](O)(O)O)[P+](O)(O)O`, the IC50 (protein: Farnesyl pyrophosphate synthase, PDB entry 4dwb) is 1840 nM (active).

For the compound `CC(=O)N[C@H]1[C@@H](O[P+](O)(O)O[P+](O)(O)OC[C@H]2O[C@@H](n3ccc(=O)[nH]c3=O)[C@H](O)[C@@H]2O)O[C@H](CO)[C@@H](O)[C@@H]1O[C@H](C)C(=O)N[C@@H](C)C(=O)N[C@H](CCC(=O)N[C@@H](CSCCc1cn([C@@H]2[C@H](O)[C@@H](CO[P+](O)(O)O[C@H]3[C@@H](O)[C@H](n4ccc(N)nc4=O)O[C@@H]3CO[P+](O)(O)O[C@H]3[C@@H](O)[C@H](n4ccc(N)nc4=O)O[C@@H]3COP(O)O)O[C@H]2n2cnc3c(N)ncnc32)nn1)C(=O)N[C@H](C)C(=O)N[C@H](C)C(=O)O)C(=O)O`, the IC50 (protein: FemX, PDB entry 4ii9) was 930 nM (active).

Turning to `CN(Cc1cnc2c(n1)C(N)NC(N)N2)c1ccc(C(=O)N[C@@H](CCC(=O)O)C(=O)O)cc1` (stereo not given in full), the IC50 (protein: Lactobacillus casei dihydrofolate reductase, PDB entry 1ao8) is 6 nM (active).

Consider `NCC[C@H](C1CC=CC1)n1cc(-c2ncnc3[nH]ccc23)cn1`, for which the IC50 (protein: Proto-oncogene tyrosine-protein kinase Src, PDB entry 4u5j) was 2930 nM (active).

In the case of `O=CC[C@@H](NC(=O)OC1CCCC1)c1ccccc1`, the IC50 (protein: RHOMBOID PROTEASE GLPG, PDB entry 3zmh) was 5270 nM (active).

Take `O=CC[C@@H](NC(=O)Oc1ccccc1)c1ccccc1`: the IC50 (protein: RHOMBOID PROTEASE GLPG, PDB entry 3zmi) is 1120 nM (active) and the IC50 (protein: RHOMBOID PROTEASE GLPG, PDB entry 3zot) was 1120 nM (active).

For `CC(C)COC(=O)N[C@H](CC=O)c1ccccc1`, for the setting “protein: RHOMBOID PROTEASE GLPG, PDB entry 3zmj”, the IC50 is 11700 nM (active).

In the case of `CSCC[C@H](NC(=O)[C@@H](NC(=O)[C@H](CO)NC(=O)[C@H](Cc1cnc[nH]1)NC(=O)[C@H](CC(C)C)NC(=O)[C@@H]1CCCN1C(=O)CC12CC3CC(CC(C3)C1)C2)[C@@H](C)O[P+](O)(O)O)C(N)=O` (HELM PEPTIDE1{[O=C(CC12CC3CC(CC(C3)C1)C2)[*:2]].P.L.H.S.[C[C@@H](O[P+](O)(O)O)[C@H](N[*:1])C(=O)[*:2]].M.[am]}$$$$V2.0), the IC50 (protein: Serine/threonine-protein kinase PLK1, PDB entry 4lkl) is 820 nM (active).

On to `CSCC[C@H](NC(=O)[C@@H](NC(=O)[C@H](CO)NC(=O)[C@H](Cc1cnc[nH]1)NC(=O)[C@H](CC(C)C)NC(=O)[C@@H]1CCCN1C(=O)CCCCCNC(=O)CCCCC1CCCCC1)[C@@H](C)O[P+](O)(O)O)C(N)=O` ({Pentanoyl(5-cHex)-Ahx}-PLHS[Thr(P(OH)3+)]M-NH2), for which the IC50 (protein: Serine/threonine-protein kinase PLK1, PDB entry 4lkm) is 460 nM (active).

On to `Cc1[nH]c2ccccc2c1CCNC(=O)c1ccccc1F`, for which, under “protein: Arp2/3 complex, PDB entry 3ukr”, the IC50 was 12000 nM (active).

In the case of `NC1CCC(Nc2nccc(-c3cccnc3Oc3ccc(NS(=O)(=O)c4ccccc4)c4ccccc34)n2)CC1` (stereo not given), the IC50 (protein: Mitogen-activated protein kinase 10 JNK3, PDB entry 4u79) is 400 nM (active).

On to `O=C(COc1ccccc1[P+](O)(O)O)Nc1cccc(Cl)c1`, for which the IC50 (protein: 14-3-3 protein sigma, PDB entry 4dhq) is 32000 nM (active).

Turning to `COc1cccc(NC(=O)COc2ccccc2[P+](O)(O)O)c1`, the IC50 (protein: 14-3-3 protein sigma, PDB entry 4dho) is 118000 nM (active).

For `O=C(COc1ccccc1[P+](O)(O)O)Nc1cc(Cl)cc(Cl)c1`, the IC50 (protein: 14-3-3 protein sigma, PDB entry 4dhs) was 16000 nM (active).

With `COc1ccc(OC)c(NC(=O)COc2ccccc2[P+](O)(O)O)c1`, where the note is “protein: 14-3-3 protein sigma, PDB entry 3t0m”, the IC50 is 116000 nM (active).

Take `O=C(COc1ccccc1[P+](O)(O)O)Nc1cccc(C(F)(F)F)c1`: under “protein: 14-3-3 protein sigma, PDB entry 4dhm”, the half-inhibitory concentration (IC50) is 165000 nM (active).

For `NC1=N[C@@]2(c3cc(NC(=O)c4ccc(F)cn4)ccc3F)COC[C@H]2CS1`, the IC50 (protein: Beta-secretase 1 BACE1, PDB entry 4x7i) is 20.3 nM (active).

Regarding `Cc1nc(-c2ccccn2)nc(N[C@H](Cc2ccccc2)C(N)=O)c1Cl`, the IC50 (protein: Methionine aminopeptidase 1, PDB entry 4iku) is 1790 nM (active).

`CCC(C)(C)c1nn(CCO)c2c1NC(c1ccc(-n3ccnc3C)cc1)CNC2=O` (stereo not given): for the setting “protein: cGMP-dependent 3',5'-cyclic phosphodiesterase, PDB entry 4jib”, the IC50 is 45 nM (active).

Consider `CC(C)C[C@H](NC(=O)OCc1ccccc1)C(=O)N[C@H](CO)C[C@@H]1CCNC1=O`, for which the IC50 by setting is: (protein: 3C-like proteinase, PDB entry 4f49) 820 nM (active); (protein: Genome polyprotein, PDB entry 4dcd) 1770 nM (active).

For `CC[C@H](C)[C@H](CO)[C@@H](O)C(=O)N[C@H]1C[C@H]1C[C@@H](CCc1ccccc1)NC(=O)[C@H](C)NC(=O)OCc1ccccc1`, the IC50 (protein: Proteasome, PDB entry 4j70) is 5700 nM (active).

With `COC(=O)N[C@@H](CC(C)C)C(=O)N[C@H](CO)C[C@@H]1CCNC1=O`, the 50% inhibitory concentration (IC50) (protein: 3C-like protease, PDB entry 3ur9) is 490 nM (active).

Consider `CC(C)C[C@H](NC(=O)OCc1ccccc1)C(=O)N[C@@H](CC(C)C)C(=O)N[C@@H](CC(C)C)[C@@H](O)[C@H](C)CO`, for which, for the setting “protein: Proteasome subunit alpha CP, PDB entry 4no9”, the IC50 was 15 nM (active).

With `c1cc2c(cn1)cnc1sccc12`, where the note is “protein: DUAL SPECIFICITY PROTEIN KINASE TTK, PDB entry 4bi2”, the IC50 is 94100 nM (active).

Consider `c1cc2cnc3ccsc3c2cn1`, for which the IC50 (protein: DUAL SPECIFICITY PROTEIN KINASE TTK, PDB entry 4bi1) was 69100 nM (active).

For `c1cc2cnc3sccc3c2cn1`, the IC50 (protein: DUAL SPECIFICITY PROTEIN KINASE TTK, PDB entry 4bhz) is 53500 nM (active).

As to `Cc1cccc2c1CCN(C(=O)[C@@H]1CCCC[C@@H]1C(=O)O)[C@@H]2CN1Cc2ccccc2C1=O`, the IC50 (protein: Kelch-like ECH-associated protein 1, keap1 kelch domain, PDB entry 4l7d) is 750 nM (active).

In the case of `O=C(O)[C@H]1CCCC[C@H]1C(=O)N1CCc2ccccc2[C@H]1CN1Cc2ccccc2C1=O`, the IC50 (protein: Kelch-like ECH-associated protein 1, keap1 kelch domain, PDB entry 4n1b) is 1100 nM (active).
